# Measurements as given in PubChem BioAssay (NCATS).
# Records with an inconclusive call do not appear. Active and inactive are the calls of the source. Unless noted, calls come from the whole dose curve; as a rule, active = well fitted curve in the direction sought with a large enough effect; inconclusive = small, poorly fitted or top-dose-only effect, or another doubt; inactive = no such curve, though single readings can be large; an effect the other way counts as inactive or inconclusive.
# How the values were obtained:
# [1] = P-glycoprotein substrates identified in KB-3-1 adenocarcinoma cell line, qHTS therapeutic library screen (AID 1346986); note: nearly all actives have a fitted effect of over 60% in size;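 note: potency is the fitted concentration of half-maximal effect; potency is for cytotoxicity meaning loss of cell viability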
# Summary of the method: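 Dose-response cytotoxicity, KB-3-1 vs P-gp-high KB-8-5-11, no colchicine in assay medium. Read: CellTiter-Glo at 72 h.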
# [2] = qHTS to identify inhibitors of the type 1 interferon - major histocompatibility complex class I in skeletal muscle: primary screen against the NCATS Mechanism Interrogation Plate v5.0 (MIPE) Libary (AID 1347411); note: nearly all actives have a fitted effect of over 65% in size; note: potency is the fitted concentration of half-maximal effect;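 for activity change, negative = inhibition: plate controls were vehicle for no effect and reference inhibitor for full effect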
# Summary of the method: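 HLA-B HiBit myoblasts, dexamethasone-free medium + 4 ng/ml IFN-b, 24 h compound, 11-pt 1:3 from 46 uM final. Readout: Nano-Glo HiBiT lytic luminescence after 10 min lysis, RT.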
# [3] = Primary qHTS for inhibitors of nuclear receptor binding SET domain protein 2 (NSD2) in an isogenic RCH-ACV NSD2 p.E1099K mutant (9B) (AID 1645876); note: potency is the fitted concentration of half-maximal effect; nearly all actives have a fitted effect of over 70% in size
# [4] = Primary qHTS for inhibitors of nuclear receptor binding SET domain protein 2 (NSD2) in an RCH-ACV wild type WT cells (2C) (AID 1645877); note: potency is the fitted concentration of half-maximal effect; nearly all actives have a fitted effect of over 70% in size
# [5] = biological target: Glutathione peroxidase 1 (Homo sapiens) (UniProt P07203); assay: Primary qHTS Assay for Inhibitors of Recombinant Selenoprotein Glutathione Peroxidase 1 (GPX1) (AID 1845191); note: nearly all actives have a fitted effect of over 65% in size; for activity, negative = inhibition: % is set by controls: 0 for no effect and ±100 for the full control effect
# Glutathione peroxidase 1 (Homo sapiens), sequence (P07203 whole entry, looked up): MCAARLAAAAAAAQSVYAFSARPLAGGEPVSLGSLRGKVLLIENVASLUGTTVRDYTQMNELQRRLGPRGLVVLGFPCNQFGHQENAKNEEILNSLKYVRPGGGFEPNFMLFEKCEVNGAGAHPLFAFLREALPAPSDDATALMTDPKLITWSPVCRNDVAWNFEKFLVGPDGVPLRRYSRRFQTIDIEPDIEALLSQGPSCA
# Summary of the method: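 NADPH consumption tracked by fluorescence at 340/450 nm between t=0 and t=15 min, room temperature. Final mix: 10 nM GPX1, 100 nM glutathione reductase, 1 mM GSH, 0.5 mM NADPH, 0.5 mM cumene hydroperoxide, 0.01% BSA; 30 min compound–enzyme preincubation.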
# [6] = biological target: Phospholipid hydroperoxide glutathione peroxidase GPX4 (Homo sapiens) (UniProt P36969); assay: Primary qHTS Assay for Inhibitors of Recombinant Selenoprotein Glutathione Peroxidase 4 (GPX4) (AID 1845192); conditions: outcome: dose series up to 50 µM unless noted; note: % is set by controls: 0 for no effect and ±100 for the full control effect; nearly all actives have a fitted effect of over 65% in size
# Phospholipid hydroperoxide glutathione peroxidase GPX4 (Homo sapiens), sequence (P36969 whole entry, looked up): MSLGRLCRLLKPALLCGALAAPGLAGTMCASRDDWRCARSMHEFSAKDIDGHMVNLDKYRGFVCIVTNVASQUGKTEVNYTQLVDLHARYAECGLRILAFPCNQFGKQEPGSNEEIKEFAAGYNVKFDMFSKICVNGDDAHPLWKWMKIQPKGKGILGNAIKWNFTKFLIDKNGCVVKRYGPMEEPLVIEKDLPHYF
# Summary of the method: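 NADPH consumption followed by fluorescence at 340/450 nm, t=0 and after 15 min at room temperature. Reaction started with cumene hydroperoxide (0.5 mM final) after 30 min compound–GPX4 preincubation; final 200 nM GPX4, 100 nM GR, 1 mM GSH, 0.5 mM NADPH.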
# [7] = qHTS drug screen for cell cycle checkpoint inhibitors in PARPi-resistant BRCA-mutant ovarian cancer cell lines. (AID 1963452; calls by dose curve); conditions: PEO1/OlaR viability, CellTiter-Glo luminescence, 96 h, stronger effect = lower value
# Summary of the method: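 PEO1, PEO4 and PEO1/OlaR ovarian cancer cells, 600 per well, exposed 96 h at 37C to a dilution series. Viability read by CellTiter-Glo luminescence, normalized to DMSO and empty wells; activity summarized as Z-AUC.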
# [8] = qHTS assay to identify inhibitors of the type 1 interferon - major histocompatibility complex class I in skeletal muscle: Counter screen cell viability and HiBit confirmation (AID 1347412); conditions: iHSKM muscle cells + IFN-b, HiBiT or CellTiter-Glo, 24 h; HiBiT; note: potency is the fitted concentration of half-maximal effect; nearly all actives have a fitted effect of over 60% in size
# Summary of the method: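 Luminescence read-out: Nano-Glo HiBiT lytic signal from C-terminally HiBiT-tagged HLA-B in CRISPR-edited human myoblasts, plus CellTiter Glo ATP as viability counter screen. IFN-beta 4.0 ng/ml; 24 hrs treatment at 37 C, 5% CO2.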
# [9] = biological target: Lysosomal acid glucosylceramidase (Homo sapiens) (UniProt P04062); assay: Glucocerebrosidase-p2 (AID 348; in the data active = potency below about 10 µM; note: potency is the fitted concentration of half-maximal effect); conditions: purified GBA, blue fluorogenic substrate, 40 min
# Lysosomal acid glucosylceramidase (Homo sapiens), sequence (P04062 whole entry, looked up): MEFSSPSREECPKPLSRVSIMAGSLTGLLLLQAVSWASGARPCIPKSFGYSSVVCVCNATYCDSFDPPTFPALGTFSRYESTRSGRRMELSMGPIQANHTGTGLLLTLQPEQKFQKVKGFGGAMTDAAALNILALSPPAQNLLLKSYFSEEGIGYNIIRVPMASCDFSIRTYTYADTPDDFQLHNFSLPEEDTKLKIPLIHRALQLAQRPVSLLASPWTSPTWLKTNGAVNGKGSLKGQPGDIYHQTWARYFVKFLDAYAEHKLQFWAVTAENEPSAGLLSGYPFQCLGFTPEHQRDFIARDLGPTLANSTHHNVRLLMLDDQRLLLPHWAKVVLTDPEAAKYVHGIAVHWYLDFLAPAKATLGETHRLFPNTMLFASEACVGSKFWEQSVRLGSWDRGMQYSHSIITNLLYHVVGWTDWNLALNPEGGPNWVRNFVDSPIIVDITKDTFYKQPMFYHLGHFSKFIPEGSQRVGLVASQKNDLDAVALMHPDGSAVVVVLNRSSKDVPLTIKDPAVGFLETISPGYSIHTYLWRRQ
# Summary of the method: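 Normal human glucocerebrosidase (0.2 nM) with blue fluorogenic substrate (80 uM final) in citrate/phosphate pH 5.9 with 10mM sodium taurocholate, 0.01% tween-20; 40 min RT, NaOH/glycine stop; fluorescence Ex 365/Em 440; AC50 from a titration from 0.6 nM upwards.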
# [10] = biological target: Cytochrome P450 1A2 (Homo sapiens) (UniProt P05177); assay: p450-cyp1a2 (AID 410; calls by dose curve; note: potency is the fitted concentration of half-maximal effect)
# Cytochrome P450 1A2 (Homo sapiens), sequence (P05177 whole entry, looked up): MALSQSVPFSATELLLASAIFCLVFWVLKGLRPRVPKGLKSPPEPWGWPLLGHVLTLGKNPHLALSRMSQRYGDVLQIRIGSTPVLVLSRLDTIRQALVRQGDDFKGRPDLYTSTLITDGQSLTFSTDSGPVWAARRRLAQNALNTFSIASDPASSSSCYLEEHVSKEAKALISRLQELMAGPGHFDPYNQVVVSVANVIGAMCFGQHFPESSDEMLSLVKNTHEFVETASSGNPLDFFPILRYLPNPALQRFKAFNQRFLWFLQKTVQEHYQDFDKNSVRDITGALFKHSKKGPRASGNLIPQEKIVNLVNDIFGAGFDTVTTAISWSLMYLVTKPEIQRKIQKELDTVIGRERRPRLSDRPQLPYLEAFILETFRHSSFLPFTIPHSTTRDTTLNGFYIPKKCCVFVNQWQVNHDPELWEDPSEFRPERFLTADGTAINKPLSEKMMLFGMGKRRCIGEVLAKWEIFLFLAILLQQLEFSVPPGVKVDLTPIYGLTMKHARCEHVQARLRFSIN
# Summary of the method: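 20nM CYP1A2, 100uM Luciferin-ME (=Km), 100mM KPO4; cpd 10 min RT; +NADPH regen, 60 min RT; stop/detect 20 min; luminescence. Normalized to furafylline 57 uM = full inhibition.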
# [11] = NFAT Signaling Pathway (AID 444; active = well fitted curve in either direction with a large enough effect, not every such curve was filed as active;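 note: carbachol stimulus at about its EC50 of 1 µM final; % is set by controls: 0 for no effect and ±100 for the full control effect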); conditions: Jurkat NFAT-bla M1, carbachol, beta-lactamase ratio, 5 h; at 7.69 µM (top of the series)
# Summary of the method: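 Read-out: CCF4 FRET ratio (460 nm/530 nm) after 1 h RT dye loading, used for %activity and AC50 from titration series. Cells: Jurkat NFAT-β-lactamase/M1 line, treated with compound plus 1 uM carbachol for 5 h, 37 °C.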
# [12] = Stat Signaling Pathway (AID 446; active = well fitted curve in either direction with a large enough effect, not every such curve was filed as active;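 note: ME-180 cervical cancer cells given 40 pM IL-6 alongside compound; SIE-controlled beta-lactamase reporter measured as 460/530 nm FRET emission ratio; % is set by controls: 0 for no effect and ±100 for the full control effect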); conditions: ME-180 (cervical carcinoma) SIE beta-lactamase reporter, IL-6 stimulated, 5 h; at 7.69 µM (top of the series)
# Summary of the method: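 Emission at 460 and 530 nm (excitation 405 nm) reports SIE-controlled beta-lactamase in ME-180 cells. Cells received compound with 40 pM IL-6 for 5 hrs at 37 C; data scaled between 300 pM IL-6 and 125 nM JAK-inhibitor controls.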
# [13] = biological target: Glucocorticoid receptor (Homo sapiens) (UniProt P04150); assay: GR-GFP Redistribution (AID 450;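 active = compounds whose dose series gives a full or clear partial fitted curve of increased nuclear translocation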; note: potency is the fitted concentration of half-maximal effect); conditions: U2OS GR-GFP nuclear translocation, laser cytometry, 2 h
# Glucocorticoid receptor (Homo sapiens), sequence (P04150 whole entry, looked up, the tested form may be a part): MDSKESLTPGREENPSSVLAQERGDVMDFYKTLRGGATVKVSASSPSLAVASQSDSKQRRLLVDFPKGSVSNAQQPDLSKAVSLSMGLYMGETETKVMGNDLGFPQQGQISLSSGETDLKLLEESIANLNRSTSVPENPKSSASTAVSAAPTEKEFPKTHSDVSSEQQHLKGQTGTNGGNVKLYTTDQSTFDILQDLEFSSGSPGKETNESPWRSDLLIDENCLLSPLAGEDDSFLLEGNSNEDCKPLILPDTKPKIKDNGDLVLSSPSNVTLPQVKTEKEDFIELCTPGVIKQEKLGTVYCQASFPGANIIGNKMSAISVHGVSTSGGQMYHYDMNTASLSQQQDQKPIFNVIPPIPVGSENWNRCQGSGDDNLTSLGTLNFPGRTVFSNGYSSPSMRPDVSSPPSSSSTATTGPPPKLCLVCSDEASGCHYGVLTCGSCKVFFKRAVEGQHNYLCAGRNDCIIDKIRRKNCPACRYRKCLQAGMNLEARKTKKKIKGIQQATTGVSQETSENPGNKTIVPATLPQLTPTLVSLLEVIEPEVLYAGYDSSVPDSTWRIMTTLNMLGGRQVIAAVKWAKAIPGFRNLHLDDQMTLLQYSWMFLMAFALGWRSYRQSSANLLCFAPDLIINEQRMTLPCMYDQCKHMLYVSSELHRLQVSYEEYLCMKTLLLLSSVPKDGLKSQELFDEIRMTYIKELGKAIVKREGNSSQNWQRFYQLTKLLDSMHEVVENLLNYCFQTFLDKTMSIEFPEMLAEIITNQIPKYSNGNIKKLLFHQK
# [14] = biological target: Glucocorticoid receptor (Homo sapiens) (UniProt P04150); assay: GR-EFC Redistribution (AID 451; calls by dose curve; note: potency is the fitted concentration of half-maximal effect); conditions: CHO-K1 GR-EFC translocation, beta-gal luminescence, 2 h
# Summary of the method: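 Translocation of GR-ED fusion to nuclear EA restores b-gal, read by luminescence after 1 h room-temperature detection. Engineered CHO-K1 biosensor cells, 1,000/well, exposed 2 h at 37 C to titrations up to 46 uM final.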
# [15] = biological target: Mitogen-activated protein kinase 10 (Mus musculus) (UniProt Q61831); assay: JNK3 AlphaScreen Assay (AID 530; active = well fitted curve in either direction with a large enough effect, not every such curve was filed as active;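 note: kinase came from lysate of stimulated human HepG2 cells; signal reports phosphorylation of biotinylated GST-cJun 1-79 at Ser73 with 10 µM ATP; % is set by controls: 0 for no effect and ±100 for the full control effect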)
# Summary of the method: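 Kinase buffer: 20 mM Tris-HCl pH 7.6, 10 mM MgCl2, 1 mM DTT, 0.1 mM Na3VO4, 0.01% Tween-20; ATP 10 uM. Substrate biotin-GST-cJun(1-79), enzyme from activated HepG2 lysates. Detection by Ser73 phospho-antibody AlphaScreen.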
# [16] = biological target: Cytochrome P450 3A4 (Homo sapiens) (UniProt P08684); assay: qHTS Assay for Inhibitors and Substrates of Cytochrome P450 3A4 (AID 884); note: % is set by controls: 0 for no effect and ±100 for the full control effect; nearly all actives have a fitted effect of over 50% in size
# Cytochrome P450 3A4 (Homo sapiens), sequence (P08684 whole entry, looked up): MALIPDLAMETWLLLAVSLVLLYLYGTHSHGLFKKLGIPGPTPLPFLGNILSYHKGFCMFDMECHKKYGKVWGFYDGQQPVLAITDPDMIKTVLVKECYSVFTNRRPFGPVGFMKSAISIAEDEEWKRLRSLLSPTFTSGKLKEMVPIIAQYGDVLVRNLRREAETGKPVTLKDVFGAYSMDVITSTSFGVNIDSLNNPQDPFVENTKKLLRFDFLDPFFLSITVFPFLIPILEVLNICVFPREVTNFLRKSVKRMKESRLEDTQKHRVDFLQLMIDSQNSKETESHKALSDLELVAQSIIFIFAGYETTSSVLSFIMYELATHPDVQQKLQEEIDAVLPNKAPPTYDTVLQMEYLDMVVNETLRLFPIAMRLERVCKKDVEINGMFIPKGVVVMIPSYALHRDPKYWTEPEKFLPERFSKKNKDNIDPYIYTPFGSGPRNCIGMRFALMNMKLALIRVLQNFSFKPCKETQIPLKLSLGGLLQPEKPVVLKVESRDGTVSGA
# Summary of the method: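 Luminescent readout of luciferin produced by CYP3A4 (20 nM) dealkylation of Luciferin-PPXE, 25 uM (its KM). NADPH-driven reaction ran 60 min at RT after 10 min compound preincubation; data scaled to 57 uM ketoconazole as 100% inhibition.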
# [17] = biological target: Cytochrome P450 2D6 (Homo sapiens) (UniProt P10635); assay: qHTS Assay for Inhibitors and Substrates of Cytochrome P450 2D6 (AID 891); note: potency is the fitted concentration of half-maximal effect; nearly all actives have a fitted effect of over 60% in size
# Cytochrome P450 2D6 (Homo sapiens), sequence (P10635 whole entry, looked up): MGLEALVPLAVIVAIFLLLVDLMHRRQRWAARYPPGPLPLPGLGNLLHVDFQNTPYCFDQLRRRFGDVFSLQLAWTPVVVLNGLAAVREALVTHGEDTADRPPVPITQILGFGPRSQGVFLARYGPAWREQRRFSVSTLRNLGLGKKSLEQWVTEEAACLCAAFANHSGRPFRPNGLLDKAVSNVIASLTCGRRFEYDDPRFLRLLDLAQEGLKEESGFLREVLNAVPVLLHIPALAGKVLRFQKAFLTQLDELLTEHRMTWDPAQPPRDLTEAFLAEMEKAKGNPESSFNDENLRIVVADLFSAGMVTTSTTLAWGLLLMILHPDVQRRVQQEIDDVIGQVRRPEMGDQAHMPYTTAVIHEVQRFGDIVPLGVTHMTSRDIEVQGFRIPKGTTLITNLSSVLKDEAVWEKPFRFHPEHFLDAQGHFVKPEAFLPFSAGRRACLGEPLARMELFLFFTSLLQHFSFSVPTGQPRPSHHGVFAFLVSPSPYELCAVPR
# Summary of the method: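 Luminescent read-out of luciferin formed by 5 nM human CYP2D6 demethylating 30 uM Luciferin-ME EGE (Km level) over 60 min at room temperature after NADPH regeneration addition. Data normalized to full inhibition by 1.43 uM quinidine.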
# [18] = biological target: Cytochrome P450 2C19 (Homo sapiens) (UniProt P33261); assay: qHTS Assay for Inhibitors and Substrates of Cytochrome P450 2C19 (AID 899); note: potency is the fitted concentration of half-maximal effect; nearly all actives have a fitted effect of over 60% in size
# Cytochrome P450 2C19 (Homo sapiens), sequence (P33261 whole entry, looked up): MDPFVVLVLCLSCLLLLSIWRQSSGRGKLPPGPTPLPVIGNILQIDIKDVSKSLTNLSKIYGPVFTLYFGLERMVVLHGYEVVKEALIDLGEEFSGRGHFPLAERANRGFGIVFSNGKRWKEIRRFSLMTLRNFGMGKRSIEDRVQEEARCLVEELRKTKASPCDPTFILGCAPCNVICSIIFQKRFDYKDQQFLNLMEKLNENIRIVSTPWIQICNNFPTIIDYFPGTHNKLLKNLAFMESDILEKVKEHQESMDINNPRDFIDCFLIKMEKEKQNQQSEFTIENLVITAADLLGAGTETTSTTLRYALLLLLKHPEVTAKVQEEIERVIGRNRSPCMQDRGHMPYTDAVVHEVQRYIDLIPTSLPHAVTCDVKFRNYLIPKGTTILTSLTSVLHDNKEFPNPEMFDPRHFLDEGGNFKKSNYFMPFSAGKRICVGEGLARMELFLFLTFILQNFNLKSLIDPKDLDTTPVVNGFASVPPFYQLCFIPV
# Summary of the method: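 Reactions contain 5nM enzyme, 10uM Luciferin-H EGE (KM) and 50mM KPO4; compound preincubates 10 min at 37C, NADPH regeneration starts turnover for 60 min. Luminescence after detection reagent gives activity.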
# [19] = Confirmation and Secondary Assay for Modulators of Hemoglobin Beta Chain Splicing at IVS2 654 locus (AID 910);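 note: HeLa cells stably carrying EGFP split by mutant beta-globin IVS2-654 intron; % of control where 0% means no effect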
# Summary of the method: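 Readout: per-well total peak green fluorescence (488 nm ex, 500–520 nm em) from objects 5–250 µm, reflecting correct splicing of an EGFP-654 reporter. Compounds were applied for 2 days at 37 °C to overnight-plated HeLa EGFP-654 cells; controls were DMSO and 500 nM IVS2-654 PNA.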
# [20] = Confirmation and Secondary Assay for Modulators of Hemoglobin Beta Chain Splicing at IVS2 705 locus (AID 930);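 note: HeLa cells stably expressing the EGFP-705 splicing reporter; GFP fluorescence per well restored by corrected splicing of the IVS2-705 intron in EGFP; % of control where 0% means no effect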
# Summary of the method: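 HeLa cells stably carrying EGFP interrupted by mutant beta-globin intron 2 (IVS2-705) treated 2 days at 37C with compound; 500 nM antisense PNA as control. Correct splicing read as total peak GFP intensity per well by laser-scanning cytometry.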
# [21] = qHTS Assay for Lipid Storage Modulators (AID 1519; calls by dose curve); conditions: Drosophila S3 cells, BODIPY lipid droplet/cell ratio, laser cytometry, cells loaded with oleic acid
# Summary of the method: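 Cells seeded at 5,000 per well were treated with compounds over a concentration series and loaded with oleic acid (400 uM, as added). Lipid droplet fluorescence (488 nm excitation, 500-530 nm channel) was read by laser-scanning cytometry and normalized to 20 uM Triacsin C.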
# [22] = biological target: Ubiquitin carboxyl-terminal hydrolase 1 (Homo sapiens) (UniProt O94782); assay: Inhibitors of USP1/UAF1: Pilot qHTS (AID 504865);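 note: rhodamine fluorescence freed from ubiquitin-rhodamine substrate followed over time; top concentration of the series differs between compounds; % is set by controls: 0 for no effect and ±100 for the full control effect; nearly all actives have a fitted effect of over 35% in size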
# Ubiquitin carboxyl-terminal hydrolase 1 (Homo sapiens), sequence (O94782 whole entry, looked up): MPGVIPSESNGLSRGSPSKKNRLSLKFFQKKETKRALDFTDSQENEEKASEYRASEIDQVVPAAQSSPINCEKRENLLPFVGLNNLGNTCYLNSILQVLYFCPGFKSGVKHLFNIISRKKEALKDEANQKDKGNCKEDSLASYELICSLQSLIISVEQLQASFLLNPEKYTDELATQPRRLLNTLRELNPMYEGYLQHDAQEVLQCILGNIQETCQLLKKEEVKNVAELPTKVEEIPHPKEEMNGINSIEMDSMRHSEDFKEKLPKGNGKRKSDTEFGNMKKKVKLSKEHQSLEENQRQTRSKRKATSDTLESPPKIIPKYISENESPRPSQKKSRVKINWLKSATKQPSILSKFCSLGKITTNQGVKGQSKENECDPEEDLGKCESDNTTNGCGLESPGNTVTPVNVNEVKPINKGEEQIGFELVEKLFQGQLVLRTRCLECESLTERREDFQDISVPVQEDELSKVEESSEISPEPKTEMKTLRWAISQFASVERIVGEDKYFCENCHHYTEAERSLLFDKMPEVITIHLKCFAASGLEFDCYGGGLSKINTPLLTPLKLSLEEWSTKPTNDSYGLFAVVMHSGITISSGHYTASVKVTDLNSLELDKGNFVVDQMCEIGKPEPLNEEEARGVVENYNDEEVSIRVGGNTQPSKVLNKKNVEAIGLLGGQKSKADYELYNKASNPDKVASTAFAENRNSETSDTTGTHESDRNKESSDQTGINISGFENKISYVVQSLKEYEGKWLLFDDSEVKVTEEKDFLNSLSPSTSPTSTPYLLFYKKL
# Summary of the method: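 In 50mM HEPES pH 7.8 containing 0.5mM EDTA, 1mM TCEP, 0.1 mg/ml BSA and 0.01% Tween-20, 1nM USP1/UAF1 is exposed to compound for 15 min, then Ub-Rho (150nM final) is added and fluorescence is read over time.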
# [23] = measured here: PEO1 parental Z-AUC
smiles,measurement,setting,value
COc1cc(OC)cc(N(CCNC(C)C)c2ccc3ncc(-c4cnn(C)c4)nc3c2)c1,Potency,[1],10.3 µM (active)
same,Potency,[2],13.1 µM (active)
same,Potency,[3],11.8 µM (active)
same,Potency,[4],10.5 µM (active)
same,Potency,[5],inactive
same,Potency,[6],inactive
same,Z-AUC,[7],-0.272 (inactive)
same,Z-AUC,[7]; [23],-0.0954
same,Z-AUC,[7]; measured here: PEO4 Z-AUC,-0.145
same,Potency,[8],17.6 µM (active)
CN(C)Cc1cccc(N=C(c2ccccc2)c2c(O)[nH]c3cc(C(N)=O)ccc23)c1,Potency,[1],inactive
same,Potency,[2],inactive
same,Potency,[3],16.4 µM (active)
same,Potency,[5],inactive
same,Potency,[6],inactive
same,Z-AUC,[7],0.325 (inactive)
same,Z-AUC,[7]; [23],0.627
same,Z-AUC,[7]; measured here: PEO4 Z-AUC,-0.143
CN(C)CC(=O)N1CCC[C@@H](n2nc(-c3ccc(Oc4ccccc4)cc3)c3c(N)ncnc32)C1,Potency,[1],20.6 µM (active)
same,Potency,[3],1.64 µM (active)
same,Potency,[4],1.64 µM (active)
same,Potency,[5],inactive
c1csc(CNc2ncnc3ccc(-c4ccc5c(c4)OCO5)cc23)c1,Potency,[9],> 11.4 µM (inactive)
same,Potency,[10],0.398 µM (active)
same,"activity change, negative = inhibition",[11],5.05% (inactive)
same,"activity, negative = inhibition",[12],-12.1% (inactive)
same,Potency,[13],> 46 µM (inactive)
same,Potency,[14],> 46 µM (inactive)
same,Potency,[15],inactive
same,Potency,[16],inactive
same,Potency,[17],0.398 µM (active)
same,Potency,[18],3.98 µM (active)
same,outcome,[19],inactive
same,outcome,[20],inactive
same,"activity change, negative = inhibition",[21]; at 57.5 µM (top of the series),9.51% (inactive)
same,max response,[21]; measured here: cell count channel max response,14.3%
same,max response,[21]; measured here: lipid channel max response,25.9%
same,Potency,[22],inactive
same,Potency,[1],11.6 µM (active)
same,Potency,[5],inactive
